Numbering of substitutions follows the chain as printed.

This note sets out measurements from paper PMC8384837, “Expanding the binding specificity for RNA recognition by a PUF domain”.

Common to all, as to test: yeast three-hybrid, YBZ-1, SC-Leu-His + 0.5 mM 3-AT, 4 days
Conditions in all cases: tags: N-Gal4 AD-HA kept; label: inside an RPR1-promoter hybrid RNA with tandem MS2 sites; ssRNA

The target of one assay is PUM1 PUF domain R3-YRA (Homo sapiens, UniProt Q14671 828-1176, C935Y;Q939A). The gist of the method:
(§1)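 Pumilio-1 PUF domain libraries, randomized at the three base-contacting residues of each repeat, were co-expressed with matching RNA elements from a centromeric plasmid in strain YBZ-1, which carries a LexA–MS2 coat fusion and a HIS3 reporter. Transformants grew for four days on SC-Leu (input) or on SC-Leu-His + 0.5 mM 3-AT (selection), and the repeat regions were PCR-amplified and Illumina-sequenced. The interaction score is the log change in variant frequency from input to selection. That logarithm is base 2, with a pseudocount of 1 where a variant was absent.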

The next assay addresses PUM1 PUF domain R8-KWN (Homo sapiens, UniProt Q14671 828-1176, N1122K;Y1123W;Q1126N). The gist of the method: as §1
Another assay has as its target PUM1 PUF domain R3-DYG (Homo sapiens, UniProt Q14671 828-1176, C935D;R936Y;Q939G). An outline of the steps:
as §1

Another assay has as its target PUM1 PUF domain R5-RYC (Homo sapiens, UniProt Q14671 828-1176, C1007R;R1008Y;Q1011C). An outline of the steps: as §1
The next assay concerns the target T1, PUM1 PUF domain R6-GWQ (Homo sapiens, UniProt Q14671 828-1176, N1043G;Y1044W).
T1 sequence: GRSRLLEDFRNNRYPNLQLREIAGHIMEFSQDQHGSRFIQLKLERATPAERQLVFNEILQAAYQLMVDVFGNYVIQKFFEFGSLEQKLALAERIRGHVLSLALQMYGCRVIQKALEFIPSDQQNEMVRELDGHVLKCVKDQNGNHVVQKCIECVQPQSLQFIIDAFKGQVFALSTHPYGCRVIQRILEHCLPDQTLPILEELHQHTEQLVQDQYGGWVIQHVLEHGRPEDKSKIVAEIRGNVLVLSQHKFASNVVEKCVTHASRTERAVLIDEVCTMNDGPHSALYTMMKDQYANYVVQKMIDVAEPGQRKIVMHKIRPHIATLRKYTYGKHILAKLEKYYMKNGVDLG
An outline of the steps: as §1

The target in the next assay is PUM1 PUF domain R5-TFY (Homo sapiens, UniProt Q14671 828-1176, C1007T;R1008F;Q1011Y). An outline of the steps:
as §1

The target of a further assay is T2, PUM1 PUF domain R6-IYE (Homo sapiens, UniProt Q14671 828-1176, N1043I;Q1047E).
T2 sequence: T1 sequence with G216I, W217Y, Q220E
The gist of the method:
as §1

Another assay deals with T3, PUM1 PUF domain R6-LYL (Homo sapiens, UniProt Q14671 828-1176, N1043L;Q1047L).
T3 sequence: T1 sequence with G216L, W217Y, Q220L
The gist of the method:
as §1

A further assay concerns the target PUM1 PUF domain R4-SRN (Homo sapiens, UniProt Q14671 828-1176, N971S;H972R;Q975N). The gist of the method: as §1
The next assay has as its target PUM1 PUF domain R7-KYF (Homo sapiens, UniProt Q14671 828-1176, S1079K;N1080Y;E1083F). The gist of the method:
as §1

The target in another assay is PUM1 PUF domain R4-PRQ (Homo sapiens, UniProt Q14671 828-1176, N971P;H972R). The gist of the method: as §1
The target in the next assay is T4, PUM1 PUF domain R6-EWK (Homo sapiens, UniProt Q14671 828-1176, N1043E;Y1044W;Q1047K).
T4 sequence: T1 sequence with G216E, Q220K
An outline of the steps: as §1

A further assay deals with PUM1 PUF domain R1-RKR (Homo sapiens, UniProt Q14671 828-1176, S863R;R864K;Q867R). An outline of the steps: as §1
Another assay concerns the target PUM1 PUF domain R7-GCD (Homo sapiens, UniProt Q14671 828-1176, S1079G;N1080C;E1083D). An outline of the steps:
as §1

A further assay concerns the target PUM1 PUF domain R5-RQQ (Homo sapiens, UniProt Q14671 828-1176, C1007R;R1008Q). An outline of the steps: as §1
The next assay addresses PUM1 PUF domain R4-HHN (Homo sapiens, UniProt Q14671 828-1176, N971H;Q975N). An outline of the steps:
as §1

Another assay addresses PUM1 PUF domain R1-KRA (Homo sapiens, UniProt Q14671 828-1176, S863K;Q867A). An outline of the steps: as §1
Another assay concerns the target PUM1 PUF domain R5-DRR (Homo sapiens, UniProt Q14671 828-1176, C1007D;Q1011R). An outline of the steps: as §1
In another assay the target is PUM1 PUF domain R3-FCA (Homo sapiens, UniProt Q14671 828-1176, C935F;R936C;Q939A). An outline of the steps:
as §1

A further assay deals with PUM1 PUF domain R3-LRE (Homo sapiens, UniProt Q14671 828-1176, C935L;Q939E). An outline of the steps: as §1

On to “GGCUAGAACUAGUGGAUCCCCCGGCGCCCGGCGGCUCGAGCCCGGGUAAGUGUAAAUAGUCUGCAUGCCGCCGGGCGCCAUGCCUGCAGGUCGACUCUAGAAAACAUG”, for which the binding signal in the assay with PUM1 PUF domain R3-YRA is 0.87 log2 enrichment (interaction score); with PUM1 PUF domain R8-KWN it was 2.44 log2 enrichment (interaction score); with PUM1 PUF domain R3-DYG, 3.9 log2 enrichment (interaction score); in the assay with PUM1 PUF domain R5-RYC it was 3.48 log2 enrichment (interaction score); with PUM1 PUF domain R6-GWQ it was 5.78 log2 enrichment (interaction score); in the assay with PUM1 PUF domain R5-TFY, 2.23 log2 enrichment (interaction score). The binding signal in the assay with PUM1 PUF domain R6-IYE is 2.5 log2 enrichment (interaction score); with PUM1 PUF domain R6-LYL, 2.24 log2 enrichment (interaction score); with PUM1 PUF domain R4-SRN it was 3.38 log2 enrichment (interaction score).

Consider “GGCUAGAACUAGUGGAUCCCCCGGCGCCCGGCGGCUCGAGCCCGGGUAAGUCUAAAUAGUCUGCAUGCCGCCGGGCGCCAUGCCUGCAGGUCGACUCUAGAAAACAUG”, for which the binding signal with PUM1 PUF domain R7-KYF was 6.02 log2 enrichment (interaction score).

Turning to “GGCUAGAACUAGUGGAUCCCCCGGCGCCCGGCGGCUCGAGCCCGGGUAAGUGUACAUAGUCUGCAUGCCGCCGGGCGCCAUGCCUGCAGGUCGACUCUAGAAAACAUG”, the binding signal with PUM1 PUF domain R4-PRQ was 3.53 log2 enrichment (interaction score).

Turning to “GGCUAGAACUAGUGGAUCCCCCGGCGCCCGGCGGCUCGAGCCCGGGUAAGUGGAAAUAGUCUGCAUGCCGCCGGGCGCCAUGCCUGCAGGUCGACUCUAGAAAACAUG”, in the assay with PUM1 PUF domain R6-EWK, the binding signal is 2.84 log2 enrichment (interaction score).

For the sequence “GGCUAGAACUAGUGGAUCCCCCGGCGCCCGGCGGCUCGAGCCCGGGUAAGUGUAAAUUGUCUGCAUGCCGCCGGGCGCCAUGCCUGCAGGUCGACUCUAGAAAACAUG”, the binding signal with PUM1 PUF domain R1-RKR was 3.15 log2 enrichment (interaction score).

In the case of “GGCUAGAACUAGUGGAUCCCCCGGCGCCCGGCGGCUCGAGCCCGGGUAAGCGUAAAUAGUCUGCAUGCCGCCGGGCGCCAUGCCUGCAGGUCGACUCUAGAAAACAUG”, the binding signal with PUM1 PUF domain R8-KWN was 2.89 log2 enrichment (interaction score).

As to “GGCUAGAACUAGUGGAUCCCCCGGCGCCCGGCGGCUCGAGCCCGGGUAAGUGAAAAUAGUCUGCAUGCCGCCGGGCGCCAUGCCUGCAGGUCGACUCUAGAAAACAUG”, the binding signal with PUM1 PUF domain R6-LYL was 3.54 log2 enrichment (interaction score).

In the case of “GGCUAGAACUAGUGGAUCCCCCGGCGCCCGGCGGCUCGAGCCCGGGUAAGUUUAAAUAGUCUGCAUGCCGCCGGGCGCCAUGCCUGCAGGUCGACUCUAGAAAACAUG”, the binding signal with PUM1 PUF domain R7-GCD is 3.51 log2 enrichment (interaction score).

Take “GGCUAGAACUAGUGGAUCCCCCGGCGCCCGGCGGCUCGAGCCCGGGUAAGUGUGAAUAGUCUGCAUGCCGCCGGGCGCCAUGCCUGCAGGUCGACUCUAGAAAACAUG”: the binding signal in the assay with PUM1 PUF domain R5-RQQ was 1.47 log2 enrichment (interaction score).

For “GGCUAGAACUAGUGGAUCCCCCGGCGCCCGGCGGCUCGAGCCCGGGUAAGUAUAAAUAGUCUGCAUGCCGCCGGGCGCCAUGCCUGCAGGUCGACUCUAGAAAACAUG”, the binding signal with PUM1 PUF domain R7-KYF was 3.75 log2 enrichment (interaction score).

Consider “GGCUAGAACUAGUGGAUCCCCCGGCGCCCGGCGGCUCGAGCCCGGGUAAGGGUAAAUAGUCUGCAUGCCGCCGGGCGCCAUGCCUGCAGGUCGACUCUAGAAAACAUG”, for which, in the assay with PUM1 PUF domain R8-KWN, the binding signal is 2.68 log2 enrichment (interaction score).

Take “GGCUAGAACUAGUGGAUCCCCCGGCGCCCGGCGGCUCGAGCCCGGGUAAGUGUAUAUAGUCUGCAUGCCGCCGGGCGCCAUGCCUGCAGGUCGACUCUAGAAAACAUG”: the binding signal was 6.48 log2 enrichment (interaction score) in the assay with PUM1 PUF domain R4-HHN and 0.7 log2 enrichment (interaction score) with PUM1 PUF domain R4-SRN.

In the case of “GGCUAGAACUAGUGGAUCCCCCGGCGCCCGGCGGCUCGAGCCCGGGUAAGUGUAAAUCGUCUGCAUGCCGCCGGGCGCCAUGCCUGCAGGUCGACUCUAGAAAACAUG”, the binding signal is 3.04 log2 enrichment (interaction score) with PUM1 PUF domain R1-RKR and 5.03 log2 enrichment (interaction score) with PUM1 PUF domain R1-KRA.

Consider “GGCUAGAACUAGUGGAUCCCCCGGCGCCCGGCGGCUCGAGCCCGGGUAAGUGUUAAUAGUCUGCAUGCCGCCGGGCGCCAUGCCUGCAGGUCGACUCUAGAAAACAUG”, for which the binding signal in the assay with PUM1 PUF domain R5-RYC is 4.89 log2 enrichment (interaction score); in the assay with PUM1 PUF domain R5-RQQ it was 5.69 log2 enrichment (interaction score); with PUM1 PUF domain R5-DRR, 2.64 log2 enrichment (interaction score).

Consider “GGCUAGAACUAGUGGAUCCCCCGGCGCCCGGCGGCUCGAGCCCGGGUAAGUGUCAAUAGUCUGCAUGCCGCCGGGCGCCAUGCCUGCAGGUCGACUCUAGAAAACAUG”, for which the binding signal with PUM1 PUF domain R5-RYC is 4.73 log2 enrichment (interaction score); with PUM1 PUF domain R5-RQQ, 5.36 log2 enrichment (interaction score); with PUM1 PUF domain R5-DRR it was 3.48 log2 enrichment (interaction score).

For “GGCUAGAACUAGUGGAUCCCCCGGCGCCCGGCGGCUCGAGCCCGGGUAAGUGUAAGUAGUCUGCAUGCCGCCGGGCGCCAUGCCUGCAGGUCGACUCUAGAAAACAUG”, the binding signal with PUM1 PUF domain R3-YRA is 5.09 log2 enrichment (interaction score); with PUM1 PUF domain R3-FCA, 5.61 log2 enrichment (interaction score); with PUM1 PUF domain R3-LRE, 3.1 log2 enrichment (interaction score).

On to “GGCUAGAACUAGUGGAUCCCCCGGCGCCCGGCGGCUCGAGCCCGGGUAAGUGUAAUUAGUCUGCAUGCCGCCGGGCGCCAUGCCUGCAGGUCGACUCUAGAAAACAUG”, for which the binding signal in the assay with PUM1 PUF domain R3-DYG was 1.49 log2 enrichment (interaction score).
